For assay [1], the target named is MAP kinase-activated protein kinase 2 (Homo sapiens) (UniProt P49137). The conditions noted are these: at 10 µM.
Assay [2] has as its target Serine/threonine-protein kinase MARK1 (Homo sapiens) (UniProt Q9P0L2). The following applies: at 1 µM.
For assay [3] the target is unchanged. The conditions noted are these: at 10 µM.
The target of assay [4] is Maternal embryonic leucine zipper kinase (Homo sapiens) (UniProt Q14680). The following applies: at 1 µM.
Assay [5] has the same target. The conditions noted are these: at 10 µM.
Assay [6] concerns the target T1, Dual specificity mitogen-activated protein kinase kinase 6 (Homo sapiens) (UniProt P52564).
T1 sequence (whole entry): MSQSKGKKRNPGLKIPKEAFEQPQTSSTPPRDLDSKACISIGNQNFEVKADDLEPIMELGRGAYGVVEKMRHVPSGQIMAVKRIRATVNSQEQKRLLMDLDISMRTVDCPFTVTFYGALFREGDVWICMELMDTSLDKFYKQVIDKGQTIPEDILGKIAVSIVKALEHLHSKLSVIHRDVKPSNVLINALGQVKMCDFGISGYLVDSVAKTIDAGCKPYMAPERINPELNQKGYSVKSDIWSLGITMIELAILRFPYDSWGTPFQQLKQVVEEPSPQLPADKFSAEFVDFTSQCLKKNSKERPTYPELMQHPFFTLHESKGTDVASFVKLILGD
The following applies: at 1 µM.

The target in assay [7] is T1, Dual specificity mitogen-activated protein kinase kinase 6 (Homo sapiens). The conditions noted are these: at 10 µM.
Assay [8] has as its target T2, Dual specificity mitogen-activated protein kinase kinase 7 (Homo sapiens) (UniProt O14733).
T2 sequence (whole entry): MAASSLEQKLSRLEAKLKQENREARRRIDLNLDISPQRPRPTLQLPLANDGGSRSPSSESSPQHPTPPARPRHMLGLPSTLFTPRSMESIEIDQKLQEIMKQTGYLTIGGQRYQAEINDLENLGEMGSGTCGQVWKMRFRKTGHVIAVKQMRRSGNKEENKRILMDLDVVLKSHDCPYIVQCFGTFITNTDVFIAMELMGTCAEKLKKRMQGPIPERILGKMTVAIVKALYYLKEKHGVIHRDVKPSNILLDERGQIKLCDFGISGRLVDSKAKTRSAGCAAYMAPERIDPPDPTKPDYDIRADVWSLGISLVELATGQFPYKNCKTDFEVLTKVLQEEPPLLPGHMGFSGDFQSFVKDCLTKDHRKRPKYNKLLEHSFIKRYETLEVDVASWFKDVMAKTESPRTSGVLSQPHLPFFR
The following applies: at 10 µM.

The target of assay [9] is Myosin light chain kinase, smooth muscle (Homo sapiens) (UniProt Q15746). The conditions noted are these: at 1 µM.
Myosin light chain kinase, smooth muscle (Homo sapiens), sequence (Q15746 whole entry): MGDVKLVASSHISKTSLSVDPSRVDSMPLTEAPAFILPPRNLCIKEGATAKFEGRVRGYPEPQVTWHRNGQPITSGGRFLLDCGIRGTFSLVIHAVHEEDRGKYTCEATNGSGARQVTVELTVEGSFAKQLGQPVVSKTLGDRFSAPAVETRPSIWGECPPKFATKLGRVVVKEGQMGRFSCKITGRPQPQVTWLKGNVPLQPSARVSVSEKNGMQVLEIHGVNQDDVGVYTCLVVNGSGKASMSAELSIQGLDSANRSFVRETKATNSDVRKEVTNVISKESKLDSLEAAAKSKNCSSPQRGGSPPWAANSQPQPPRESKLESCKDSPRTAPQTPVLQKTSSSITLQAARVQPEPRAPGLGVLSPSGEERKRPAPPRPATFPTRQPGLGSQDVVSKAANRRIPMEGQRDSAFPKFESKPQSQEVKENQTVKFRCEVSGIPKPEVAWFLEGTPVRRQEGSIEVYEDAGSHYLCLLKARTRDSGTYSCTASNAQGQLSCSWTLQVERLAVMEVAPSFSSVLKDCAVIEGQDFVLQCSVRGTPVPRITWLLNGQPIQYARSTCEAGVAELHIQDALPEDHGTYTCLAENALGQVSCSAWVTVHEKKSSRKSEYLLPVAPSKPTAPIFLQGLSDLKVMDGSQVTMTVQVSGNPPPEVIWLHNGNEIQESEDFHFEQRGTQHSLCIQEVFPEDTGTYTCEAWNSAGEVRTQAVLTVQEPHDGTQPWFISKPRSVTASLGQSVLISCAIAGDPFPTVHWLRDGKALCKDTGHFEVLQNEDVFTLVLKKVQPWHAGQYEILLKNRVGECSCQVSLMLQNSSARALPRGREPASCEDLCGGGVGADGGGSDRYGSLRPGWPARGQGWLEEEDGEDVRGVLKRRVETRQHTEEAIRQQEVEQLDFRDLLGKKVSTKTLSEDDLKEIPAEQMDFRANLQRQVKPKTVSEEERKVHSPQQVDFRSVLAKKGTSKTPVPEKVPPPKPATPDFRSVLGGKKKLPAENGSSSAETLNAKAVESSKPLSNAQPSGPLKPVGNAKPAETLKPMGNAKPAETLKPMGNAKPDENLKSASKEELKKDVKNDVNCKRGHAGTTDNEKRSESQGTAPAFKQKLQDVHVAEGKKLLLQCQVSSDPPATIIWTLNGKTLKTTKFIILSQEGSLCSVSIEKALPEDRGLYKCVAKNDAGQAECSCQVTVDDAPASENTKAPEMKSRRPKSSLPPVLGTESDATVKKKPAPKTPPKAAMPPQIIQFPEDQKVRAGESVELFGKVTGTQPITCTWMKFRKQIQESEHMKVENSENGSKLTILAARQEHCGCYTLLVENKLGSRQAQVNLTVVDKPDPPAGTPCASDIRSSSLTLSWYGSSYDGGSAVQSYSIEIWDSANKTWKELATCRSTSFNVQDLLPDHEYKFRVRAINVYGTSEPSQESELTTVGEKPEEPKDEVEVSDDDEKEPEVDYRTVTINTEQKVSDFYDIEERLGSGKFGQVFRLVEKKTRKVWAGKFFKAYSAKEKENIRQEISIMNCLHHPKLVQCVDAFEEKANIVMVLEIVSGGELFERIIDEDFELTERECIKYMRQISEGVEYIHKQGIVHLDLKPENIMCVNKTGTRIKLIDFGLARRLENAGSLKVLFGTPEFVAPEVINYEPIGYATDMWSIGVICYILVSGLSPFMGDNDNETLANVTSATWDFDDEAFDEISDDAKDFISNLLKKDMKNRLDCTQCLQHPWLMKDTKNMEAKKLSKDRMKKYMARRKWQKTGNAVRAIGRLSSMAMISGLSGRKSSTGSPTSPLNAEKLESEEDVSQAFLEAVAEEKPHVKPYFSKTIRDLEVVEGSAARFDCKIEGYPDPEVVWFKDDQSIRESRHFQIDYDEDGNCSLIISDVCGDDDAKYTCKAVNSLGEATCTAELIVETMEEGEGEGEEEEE
The target is the same in assay [10]. The following applies: at 10 µM.
Assay [11] addresses Mitogen-activated protein kinase kinase kinase 9 (Homo sapiens) (UniProt P80192). The following applies: at 1 µM.
For assay [12] the target is unchanged. The conditions noted are these: at 10 µM.
Assay [13] concerns the target MAP kinase-activated protein kinase 3 (Homo sapiens) (UniProt Q16644). The following applies: at 10 µM.
For assay [14], the target named is T2, Dual specificity mitogen-activated protein kinase kinase 7 (Homo sapiens). The conditions noted are these: at 1 µM.
In assay [15] the target is Dual specificity mitogen-activated protein kinase kinase 1 (Homo sapiens) (UniProt Q02750). The following applies: at 1 µM.
Dual specificity mitogen-activated protein kinase kinase 1 (Homo sapiens), sequence (Q02750 whole entry): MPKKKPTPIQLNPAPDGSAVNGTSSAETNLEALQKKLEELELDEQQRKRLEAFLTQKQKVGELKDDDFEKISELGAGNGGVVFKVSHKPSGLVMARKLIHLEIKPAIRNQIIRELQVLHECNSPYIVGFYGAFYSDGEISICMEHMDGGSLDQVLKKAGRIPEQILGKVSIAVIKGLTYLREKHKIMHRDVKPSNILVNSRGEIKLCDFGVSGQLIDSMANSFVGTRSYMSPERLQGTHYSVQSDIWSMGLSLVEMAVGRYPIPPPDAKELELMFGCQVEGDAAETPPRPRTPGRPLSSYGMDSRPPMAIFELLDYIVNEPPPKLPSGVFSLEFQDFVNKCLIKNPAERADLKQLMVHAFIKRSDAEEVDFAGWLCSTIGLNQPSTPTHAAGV
Assay [16] shares this target. The conditions noted are these: at 10 µM.
For assay [17], the target named is Misshapen-like kinase 1 (Homo sapiens) (UniProt Q8N4C8). The following applies: at 10 µM.
The target of assay [18] is Serine/threonine-protein kinase MRCK alpha (Homo sapiens) (UniProt Q5VT25). The following applies: at 1 µM.
Assay [19] has the same target. The conditions noted are these: at 10 µM.
Assay [20] concerns the target Misshapen-like kinase 1 (Homo sapiens) (UniProt Q8N4C8). The following applies: at 1 µM.

Data on 18 compounds can be found in ChEMBL document CHEMBL2218924, “A broad activity screen in support of a chemogenomic map for kinase signalling research and drug discovery” (Biochem J, 2013).

Molecules are shown by their SMILES.

Serine/threonine-protein kinase MARK1 (Homo sapiens), sequence (Q9P0L2 whole entry, looked up): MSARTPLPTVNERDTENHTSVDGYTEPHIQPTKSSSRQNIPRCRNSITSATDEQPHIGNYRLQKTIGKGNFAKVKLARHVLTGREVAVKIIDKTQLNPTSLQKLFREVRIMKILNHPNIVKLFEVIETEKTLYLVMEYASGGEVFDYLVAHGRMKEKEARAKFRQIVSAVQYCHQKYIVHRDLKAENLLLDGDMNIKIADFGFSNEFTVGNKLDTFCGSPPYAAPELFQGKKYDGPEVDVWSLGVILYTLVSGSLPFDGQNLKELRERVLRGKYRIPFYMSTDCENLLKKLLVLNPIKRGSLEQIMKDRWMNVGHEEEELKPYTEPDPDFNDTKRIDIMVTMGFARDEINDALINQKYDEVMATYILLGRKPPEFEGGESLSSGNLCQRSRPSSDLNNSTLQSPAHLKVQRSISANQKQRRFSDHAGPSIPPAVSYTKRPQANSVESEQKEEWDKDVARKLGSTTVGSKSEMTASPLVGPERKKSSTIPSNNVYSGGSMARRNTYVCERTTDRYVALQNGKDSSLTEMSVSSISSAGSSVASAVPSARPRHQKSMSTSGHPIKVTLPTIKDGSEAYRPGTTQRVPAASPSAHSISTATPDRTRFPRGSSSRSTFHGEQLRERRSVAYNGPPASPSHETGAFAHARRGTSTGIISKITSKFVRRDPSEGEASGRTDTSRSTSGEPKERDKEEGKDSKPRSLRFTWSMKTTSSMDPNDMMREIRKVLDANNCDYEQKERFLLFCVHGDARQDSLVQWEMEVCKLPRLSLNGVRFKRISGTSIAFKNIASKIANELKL
Maternal embryonic leucine zipper kinase (Homo sapiens), sequence (Q14680 whole entry, looked up): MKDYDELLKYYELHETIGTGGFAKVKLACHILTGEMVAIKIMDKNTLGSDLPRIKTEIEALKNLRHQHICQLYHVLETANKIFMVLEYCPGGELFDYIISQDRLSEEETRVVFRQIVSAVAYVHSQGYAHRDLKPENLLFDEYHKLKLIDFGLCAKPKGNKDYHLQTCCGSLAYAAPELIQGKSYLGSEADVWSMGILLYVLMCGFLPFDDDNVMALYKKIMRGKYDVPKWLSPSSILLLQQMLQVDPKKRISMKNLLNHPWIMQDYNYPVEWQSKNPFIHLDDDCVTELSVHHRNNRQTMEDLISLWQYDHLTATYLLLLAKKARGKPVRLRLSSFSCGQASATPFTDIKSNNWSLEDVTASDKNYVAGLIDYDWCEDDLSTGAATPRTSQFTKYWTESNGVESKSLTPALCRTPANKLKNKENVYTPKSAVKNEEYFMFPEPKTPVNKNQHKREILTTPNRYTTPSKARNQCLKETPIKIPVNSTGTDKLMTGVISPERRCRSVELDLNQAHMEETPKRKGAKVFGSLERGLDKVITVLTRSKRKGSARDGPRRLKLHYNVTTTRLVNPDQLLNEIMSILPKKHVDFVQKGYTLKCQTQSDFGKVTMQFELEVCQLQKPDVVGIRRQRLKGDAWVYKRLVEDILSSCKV
Mitogen-activated protein kinase kinase kinase 9 (Homo sapiens), sequence (P80192 whole entry, looked up): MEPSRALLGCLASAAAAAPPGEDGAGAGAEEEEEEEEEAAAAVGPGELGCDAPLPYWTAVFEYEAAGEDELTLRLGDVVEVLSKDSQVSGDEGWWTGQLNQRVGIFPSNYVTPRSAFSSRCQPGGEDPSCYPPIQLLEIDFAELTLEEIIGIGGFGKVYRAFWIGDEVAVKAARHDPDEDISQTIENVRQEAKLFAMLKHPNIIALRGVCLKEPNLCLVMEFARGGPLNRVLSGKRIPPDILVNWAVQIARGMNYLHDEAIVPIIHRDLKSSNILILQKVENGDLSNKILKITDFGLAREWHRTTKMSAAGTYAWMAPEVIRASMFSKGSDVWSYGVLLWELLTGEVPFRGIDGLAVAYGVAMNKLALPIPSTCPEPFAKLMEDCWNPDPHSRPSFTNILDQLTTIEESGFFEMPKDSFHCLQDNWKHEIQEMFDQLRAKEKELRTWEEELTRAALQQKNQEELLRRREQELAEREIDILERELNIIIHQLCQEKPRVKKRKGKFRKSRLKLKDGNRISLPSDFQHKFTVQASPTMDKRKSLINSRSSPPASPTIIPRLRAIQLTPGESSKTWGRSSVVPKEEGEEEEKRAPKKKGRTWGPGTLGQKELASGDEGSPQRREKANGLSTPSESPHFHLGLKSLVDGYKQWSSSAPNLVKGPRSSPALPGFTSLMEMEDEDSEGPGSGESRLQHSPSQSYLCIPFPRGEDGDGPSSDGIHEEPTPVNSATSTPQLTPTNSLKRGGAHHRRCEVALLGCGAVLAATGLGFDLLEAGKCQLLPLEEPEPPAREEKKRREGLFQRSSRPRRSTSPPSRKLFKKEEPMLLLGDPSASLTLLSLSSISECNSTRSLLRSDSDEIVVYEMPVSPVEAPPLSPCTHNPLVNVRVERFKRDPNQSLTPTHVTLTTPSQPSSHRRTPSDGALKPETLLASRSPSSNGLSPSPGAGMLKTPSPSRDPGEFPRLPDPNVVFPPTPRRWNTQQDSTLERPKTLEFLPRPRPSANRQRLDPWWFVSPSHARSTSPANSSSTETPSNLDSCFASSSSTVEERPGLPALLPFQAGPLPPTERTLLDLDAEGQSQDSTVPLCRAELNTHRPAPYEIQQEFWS

Turning to `O=C(NC(NC(=S)Nc1ccc(F)c([N+](=O)[O-])c1)C(Cl)(Cl)Cl)C(c1ccccc1)c1ccccc1` (centres undefined), the residual activity in [1] was 78%; in assay [2], 96%; in assay [3], 80%; in assay [4], 76%; in [5] it was 76%; in assay [6], 135%. Also, the residual activity was 80% in assay [7]; 96% in assay [8]; 103% in assay [9]; 79% in assay [10]; 102% in assay [11]; 103% in [12].

Consider `O=C1NC(=O)C(c2cn(CCCO)c3ncccc23)=C1c1cnccn1`, for which the residual activity in assay [1] amounted to 93%; in assay [13], 100%; in assay [2] it was 81%; in assay [3], 79%; in assay [4] it was 78%; in assay [5] it was 68%. The residual activity in assay [6] came to 85%; in assay [7], 77%; in [14], 100%; in [8] it was 99%; in assay [9], 84%; in assay [10], 78%. For the same compound, the residual activity in assay [11] worked out at 75%; in [12], 55%.

In the case of `Nc1ncnc2[nH]nc(Nc3ccc(F)cc3)c12`, the residual activity amounted to 95% in assay [1]; 112% in assay [13]; 69% in assay [3]; 60% in assay [15]; 23% in [16]; 51% in [5]. The residual activity in assay [17] turned out to be 48%; in [7], 74%; in [9], 100%; in assay [10] it was 78%; in assay [11], 60%; in assay [12], 12%. The residual activity turned out to be 117% in assay [18] and 106% in assay [19].

Regarding `Nc1n[nH]c2nc3ccccc3nc12`, the residual activity in assay [13] turned out to be 94%; in assay [2], 75%; in assay [3], 74%; in assay [15], 87%; in [16], 85%; in assay [4], 97%. For the same compound, the residual activity is 70% in assay [5]; 95% in [6]; 84% in assay [7]; 88% in [14]; 81% in assay [8]; 95% in assay [9]. The results for the residual activity in assay [10], in assay [11] and in assay [12] were 69%, 82% and 41%, respectively.

Turning to `Oc1cccc(-c2nc(N3CCOCC3)c3oc4ncccc4c3n2)c1`, the residual activity worked out at 74% in assay [4]; 88% in assay [5]; 91% in [6]; 71% in assay [9]; 72% in assay [10]; 90% in assay [11]. The residual activity in assay [12] is 99%; in [18], 97%; in assay [19], 91%.

Take `NC(=O)c1cccc(-c2cc(Nc3ccc(OC(F)(F)F)cc3)ncn2)c1`: the residual activity in assay [4] worked out at 74%; in [5] it was 75%; in assay [6], 144%; in assay [7], 95%; in assay [9] it was 88%; in assay [11], 95%. In addition, the residual activity was found to be 87% in assay [12] and 145% in assay [19].

On to `CCOc1nc(NC(=O)Cc2cc(OC)ccc2OC)cc(N)c1C#N`, for which the residual activity amounted to 62% in assay [7], 11% in [14], 4% in assay [8] and 78% in [10].

Take `Nc1nc(Nc2ccc(S(N)(=O)=O)cc2)nn1C(=O)c1c(F)cccc1F`: the residual activity in [15] was 73%; in assay [16], 64%; in [20] it was 107%; in assay [17], 80%; in assay [14] it was 104%; in assay [9], 78%. Besides, the residual activity in assay [10] came out at 22%; in assay [11], 16%; in assay [12], 1%.

As to `NC(=O)c1ccc(-c2nc(-c3ccc4c(c3)OCCO4)c(-c3ccccn3)[nH]2)cc1`, the residual activity in [2] turned out to be 96%; in [3], 89%; in assay [4], 73%; in assay [5] it was 70%; in [6] it was 97%; in [7] it was 58%. Moreover, the residual activity in assay [14] is 91%; in assay [8], 95%; in assay [11], 94%; in assay [12] it was 79%.

As to `Fc1ccc(-c2nc3n(c2-c2ccncc2)CCS3)cc1`, the residual activity is 100% in [13]; 89% in [4]; 82% in [5]; 96% in assay [20]; 67% in assay [17]; 61% in assay [6]. In addition, the values for the residual activity in assay [7], in assay [14] and in assay [8] were 9%, 82% and 83%, respectively.

On to `Nc1nccc(-c2c(-c3ccc(F)cc3)ncn2C2CCNCC2)n1`, for which the residual activity in assay [16] is 119%; in assay [4] it was 71%; in [5] it was 27%; in assay [6], 80%; in assay [7], 3%; in assay [10], 82%. The residual activity in [12] worked out at 48%.

With `CC(C)N(CCC(=O)c1ccc2ccccc2c1)Cc1ccccc1`, the residual activity in [2] is 73%; in assay [3], 75%; in [4], 75%; in assay [5] it was 87%; in assay [8], 38%; in assay [9], 81%. Further, the results for the residual activity in [10] and in assay [11] were 83% and 86%, respectively.

As for `O=C(Nc1nc2ccccc2n1CCN1CCOCC1)c1cccc([N+](=O)[O-])c1`, the residual activity in assay [13] was 84%; in assay [2], 80%; in [3], 81%; in assay [15], 66%; in assay [16], 81%; in [4] it was 65%. In addition, the residual activity in assay [5] was determined as 45%; in assay [6], 73%; in [7], 137%; in [14], 75%; in assay [8], 87%; in assay [9], 78%. Also, the residual activity in assay [10] came out at 83%; in assay [11], 77%; in assay [12] it was 75%.

As to `CCOC(=O)c1c(C)[nH]c(/C=C2\C(=O)Nc3ccccc32)c1C`, the residual activity in [13] came to 95%; in assay [2] it was 89%; in [3] it was 87%; in assay [4], 77%; in assay [5] it was 97%; in [20], 86%. Besides, the residual activity in assay [17] came out at 75%; in assay [6], 85%; in assay [14], 84%; in assay [8], 85%; in assay [9], 90%; in assay [10], 78%. The residual activity in assay [11] was 43%; in assay [12] it was 39%.

As for `O=S(=O)(c1cccc2cnccc12)N1CCCNCC1`, the residual activity in assay [4] is 75%; in [5], 16%; in [7] it was 81%; in assay [14], 85%; in assay [12] it was 84%.

As for `COc1ccc(-c2cnc3c(-c4ccsc4)cnn3c2)cc1`, the residual activity came to 91% in assay [2]; 95% in assay [3]; 80% in assay [4]; 87% in [5]; 89% in [20]; 76% in [17]. The residual activity in assay [6] came out at 73%; in assay [14], 74%; in [8] it was 86%; in [19] it was 99%.

Consider `CCN1/C(=C/C(C)=O)Sc2ccc(OC)cc21`, for which the residual activity turned out to be 67% in assay [2] and 65% in assay [3].

`O=C1Cc2c([nH]c3ccc(Br)cc23)-c2ccccc2N1`: the residual activity in [13] came to 89%; in [2], 51%; in assay [3] it was 12%; in [16], 82%; in assay [4], 89%; in assay [5], 68%. Further, the residual activity in [6] came to 100%; in assay [7] it was 77%; in assay [14] it was 95%; in assay [8], 62%; in assay [9], 89%; in [10] it was 58%. The residual activity in assay [11] was 22%; in assay [12], 4%.
